From PubChem BioAssay come the findings set out here.

Chain of Albumin (Bos taurus) (P02769 whole entry, looked up): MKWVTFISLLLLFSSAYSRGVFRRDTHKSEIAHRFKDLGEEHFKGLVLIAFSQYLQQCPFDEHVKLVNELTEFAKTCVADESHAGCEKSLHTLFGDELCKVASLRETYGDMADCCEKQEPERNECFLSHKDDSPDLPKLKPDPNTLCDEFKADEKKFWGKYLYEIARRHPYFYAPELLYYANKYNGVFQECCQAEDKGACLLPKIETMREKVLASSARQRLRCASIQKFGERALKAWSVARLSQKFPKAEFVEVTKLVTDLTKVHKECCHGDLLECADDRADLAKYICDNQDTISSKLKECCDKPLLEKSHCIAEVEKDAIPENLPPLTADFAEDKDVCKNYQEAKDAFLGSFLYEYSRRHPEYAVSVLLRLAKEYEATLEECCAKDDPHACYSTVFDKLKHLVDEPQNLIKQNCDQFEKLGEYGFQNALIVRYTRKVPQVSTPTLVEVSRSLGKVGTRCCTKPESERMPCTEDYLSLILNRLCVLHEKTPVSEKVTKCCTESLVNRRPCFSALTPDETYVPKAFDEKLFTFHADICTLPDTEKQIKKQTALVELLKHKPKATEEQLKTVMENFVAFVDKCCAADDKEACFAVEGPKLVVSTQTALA

The experiment concerns the target Albumin (Bos taurus) (UniProt P02769). As to the kind of experiment: compounds binding labelled BSA control protein – biochemical, small-molecule microarray, Alexa647 label, 635/667 nm fluorescence, artefact control for SMM control protein annotation, profiling panel (AID 1118).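 Note: score merges 667 nm emission intensity and signal-to-noise per printed compound spot.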 Particulars: BSA-A647 binding, fluorescence 635 nm, higher = more signal.
`COC(=O)[C@@]1(Cc2ccc(OC)cc2)[C@@H]2[C@@H](CC(=O)[C@H]2CC(=O)C(=O)N(C)C)CN1C(=O)c1ccccc1` displayed a composite z-score of 0.964.
Turning to `COC(=O)C(CC#Cc1ccc2c(c1)[C@]1(C(=O)N2)[C@H](C(=O)N2CCCCCCC2)[C@H]2C(=O)O[C@H](c3ccccc3)[C@H](c3ccccc3)N2[C@@H]1c1ccc(OCCO)cc1)C(=O)OC`, the composite z-score turned out to be 0.844.
`COc1ccc(CCNC(=O)[C@@]2(c3ccc([N+](=O)[O-])cc3)CC(=O)N(C3CCCCC3)[C@@H]2c2ccc(CO)cc2I)cc1`: the composite z-score is -0.127.
Compound `COc1c(C)cc(-c2cc3c(c(CCc4ccccc4)n2)[Si](C(C)C)(C(C)C)O[C@H]3c2ccccc2)cc1C` returned a composite z-score of -0.0598.
`CCCCC(=C=CC[C@@H](O)c1ccccc1OCCO)C[C@@H](O)c1ccccn1` displayed a composite z-score of 0.043.
Turning to `[N-]=[N+]=NCc1ccccc1C[C@]1(C(=O)N2CCCCC2)COC(c2ccc(OCCCO)cc2)=N1`, the composite z-score is 0.744.
In turn, `COc1cccc(C)c1NC(=O)O[C@H]1[C@H](OC(=O)Nc2ccccc2-c2ccccc2)[C@@H](OC(=O)Nc2ccccc2-c2ccccc2)[C@@H](OC)O[C@@H]1CO` registered a composite z-score of 0.848.
Compound `O=C1C2C=CC(C(O)c3ccccn3)N(Nc3ccc([N+](=O)[O-])cc3)C2C(=O)N1c1ccccc1` (stereo unspecified) registered a composite z-score of 0.89.
The value for `CCOC(=O)C1=C[C@@H](C(C)(C)C)N(S(=O)(=O)c2ccc(C)cc2)[C@H]1c1ccc(OC)cc1` was 0.847; that for `O=C1NC(=O)C2C1C=CC(C(O)C(c1ccccc1)c1ccccc1)N2Nc1ccccn1` (stereo unspecified) was 0.26; that for `CCCCCCc1nc(-c2ccc(OC)nc2)c(C)c2c1[Si](C(C)C)(C(C)C)OC2` was -0.854.
Turning to `CC(C)Cc1ccc(CN2CC[C@@H](NC(=O)c3ccccc3)C2)cc1`, the composite z-score worked out at 0.767.
Compound `COCCOC(=O)N1C(=O)[C@@]2(c3cc(C#CC4=CCCCC4)ccc31)[C@H](c1ccc(O)cc1)N1[C@H](c3ccccc3)[C@H](c3ccccc3)OC(=O)[C@H]1[C@@H]2C(=O)N1CCc2cc(OC)c(OC)cc2C1` showed a composite z-score of 0.699.
With `Cc1ccc(S(=O)(=O)N2[C@@H](c3ccccc3)C(C(=O)O)=CC[C@H]2c2ccc(F)cc2)cc1`, the composite z-score worked out at 0.458.
On to `COc1ccc([Si](C)(C)[C@H]2[C@H](CC(=O)N3CCC[C@H]3CO)O[C@@]3(C(=O)N(Cc4cccc(N5CCCCC5=O)c4)c4ccccc43)[C@@H]2C)cc1`, for which the composite z-score was 0.342.
Turning to `[N-]=[N+]=Nc1ccccc1C[C@@]1(C(=O)NCc2ccccc2)N=C(c2ccc(OCCCO)cc2)O[C@@H]1c1ccccc1`, the composite z-score turned out to be 0.747.
The value for `[N-]=[N+]=NCc1ccccc1[C@H]1OC(c2ccc(OCCCO)cc2)=N[C@@]1(CCS(=O)(=O)c1ccccc1)C(=O)O` was 0.952; that for `CCOC(=O)C[C@H]1[C@H](OC(=O)c2cc3ccccc3oc2=O)[C@@H](NC(=O)Cc2ccc(OC)cc2)c2cc(OCCCO)ccc2N1C(=O)Cc1ccc(OC)cc1` was 0.112.
`C=C(C(=O)CC[C@@H](OC(=O)c1ccccc1-c1ccccc1C(=O)O)c1cccc(OCCO)c1)C(C)C`: the composite z-score was -0.757.
Compound `COC(=O)[C@@]1(Cc2ccc(F)cc2)[C@@H]2C(=CC(=O)[C@H]2CC(=O)C(=O)N2CCCC2)CN1C(=O)c1ccccc1` came in with a composite z-score of 1.02.
On to `CC(C)(C)OC(=O)CC[C@]1(C(N)=O)N=C(c2ccc(OCCCO)cc2)O[C@H]1c1ccccc1N=[N+]=[N-]`, for which the composite z-score turned out to be 0.426.
The compound `COc1ccc([Si](C)(C)[C@@H]2[C@@H](CC(=O)N3CCC[C@H]3CO)O[C@]3(C(=O)N(Cc4cccc(N5C(=O)c6cccc7cccc5c67)c4)c4ccccc43)[C@H]2C)cc1` displayed a composite z-score of 0.601.
In turn, `COC(=O)C(CC#Cc1ccc2c(c1)[C@]1(C(=O)N2)[C@H](c2ccccc2OCCO)N2[C@H](c3ccccc3)[C@H](c3ccccc3)OC(=O)[C@H]2[C@@H]1C(=O)N1CCN(c2ncccn2)CC1)C(=O)OC` returned a composite z-score of 0.706.
Take `COc1ccc(C(=O)Nc2ccc(CN3C(=O)[C@]4(O[C@H](CC(=O)N(CCO)Cc5ccccc5)[C@@H]([Si](C)(C)c5ccc(OC)cc5)[C@@H]4C)c4ccccc43)cc2)cc1`: the composite z-score was -0.622.
The result for `COCCOC(=O)N1C(=O)[C@@]2(c3cc(C#CCCO)ccc31)[C@H](c1ccc(O)cc1)N1[C@H](c3ccccc3)[C@H](c3ccccc3)OC(=O)[C@H]1[C@@H]2C(=O)NC[C@H](O)c1ccccc1` reads 0.417; that for `COc1ccc(NN2C(C(O)c3ccccc3)C=CC3C(=O)N(C4CCCCC4)C(=O)C32)cc1` (stereo unspecified), 0.74.
In turn, `COc1ccc([Si](C)(C)[C@H]2[C@H](CC(=O)N(CCO)Cc3ccccc3)O[C@@]3(C(=O)N(Cc4ccc(N5C(=O)c6cccc7cccc5c67)cc4)c4ccccc43)[C@@H]2C)cc1` showed a composite z-score of 0.0079.
In turn, `COc1ccc([Si](C)(C)[C@H]2[C@H](CC(=O)N3CCC[C@H]3CO)O[C@@]3(C(=O)N(C)c4c(Br)cc(C)cc43)[C@@H]2C)cc1` displayed a composite z-score of 0.824.
For `COCCOC(=O)N1C(=O)[C@@]2(c3cc(C#CCCO)ccc31)[C@H](C(=O)N1CCN(c3ncccn3)CC1)[C@H]1C(=O)O[C@H](c3ccccc3)[C@H](c3ccccc3)N1[C@@H]2c1ccc(OCCO)cc1`, the composite z-score amounted to 0.788.
The result for `COc1ccc([Si](C)(C)[C@H]2[C@H](CCO)O[C@@]3(C(=O)N(Cc4ccccc4)c4ccc(NC(=O)[C@H](C)O)cc43)[C@@H]2C)cc1` reads 0.639; that for `COc1cc(CO)cc(I)c1O[C@H]1C=C(C(=O)NCCO)C[C@@H](N(CCN2CCOCC2)C(=O)C2CCCO2)[C@@H]1O` (stereo partly specified), -0.184.
The result for `O=C(c1ccccc1)N1Cc2ccccc2C[C@@]2(N=C(c3ccc(OCCCO)cc3)O[C@H]2c2ccccc2)C1=O` reads -0.106.
`COCCCNC(=O)[C@@]1(Cc2ccccc2I)c2ccccc2C(=O)N(Cc2ccccc2OC)[C@H]1c1ccc(CO)cc1` yielded a composite z-score of -0.685.
The value for `CN(C)C(=O)[C@]1(CCS(=O)(=O)c2ccccc2)N=C(c2ccc(OCCCO)cc2)O[C@@H]1c1ccccc1CN=[N+]=[N-]` was 0.955; that for `C=CCC(OC(C)=O)[C@@H]1[C@@H](N(Cc2ccc(-c3ccccc3)cc2)C(=O)Cc2ccc(OC)cc2)c2cc(OCCCO)ccc2N1C(=O)c1ccc2ccccc2c1` (stereo partly specified) was 0.234.
For the compound `COc1cccc(C)c1NC(=O)O[C@H]1[C@H](OC(=O)Nc2ccccc2)[C@@H](OC(=O)Nc2ccccc2)[C@@H](OC)O[C@@H]1CO`, the composite z-score is 0.541.
